From PubChem BioAssay (Tox21) come the findings set out here.

Each structure is given as a SMILES string. Values joined by “and” are separate entries in the source; they are usually repeats but may differ in a detail not shown here. Identical values can stand only once. The source holds several records for some structures; these can differ, active in one and inactive in another. Active and inactive are the calls of the source. Unless noted, calls come from the whole dose curve; as a rule, active = well fitted curve in the direction sought with a large enough effect in the repeat runs; inconclusive = weak or mixed curves; inactive = no such curve, though single readings can be large; an effect the other way counts as inactive or inconclusive.

Assay [1] can be described thus: qHTS assay to identify small molecule antagonists of the thyroid receptor (TR) signaling pathway (AID 743065). Note: nearly all actives have a fitted effect of over 55% in size. Note: potency is the fitted concentration of half-maximal effect. The gist of the method:
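Antagonism measured as loss of luciferase signal in GH3 cells stably carrying a TRE-luciferase reporter, co-treated with compound and T3 (1 nM final) for 23.5 h at 37 C. Viability was read in the same well by CellTiter-Fluor.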
Background: qHTS replaces the single test concentration by a dilution series.

Assay [2] has as its system thyroid hormone receptor (rat, GH3 cells). The assay can be described thus: qHTS assay to identify small molecule agonists of the thyroid receptor (TR) signaling pathway (AID 743066; calls by dose curve).
Assay [3] can be described thus: qHTS assay to identify small molecule antagonists of the estrogen receptor alpha (ER-alpha) signaling pathway - cell viability counter screen (AID 743074; calls by dose curve;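 note: HEK293 cells carrying ER-alpha-UAS-bla reporter stimulated with 17beta-estradiol; nearly all actives have a fitted effect of over 45% in size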).
A short description of assay [4]: qHTS assay to identify small molecule antagonists of the estrogen receptor alpha (ER-alpha) signaling pathway using the BG1 cell line - cell viability counter screen (AID 743081).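 Note: compound given together with 17beta-estradiol as the ER stimulus; nearly all actives have a fitted effect of over 45% in size.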
The next assay has as its target Aromatase (Homo sapiens) (UniProt P11511). Kind of assay: qHTS assay to identify aromatase inhibitors (AID 743083). Note: nearly all actives have a fitted effect of over 55% in size.
A short description of assay [5]: qHTS assay to identify aromatase inhibitors - cell viability counter screen (AID 743084).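 Note: cells stimulated with testosterone during compound exposure; nearly all actives have a fitted effect of over 55% in size.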 Note: potency is the fitted concentration of half-maximal effect.
Assay [6] in a line: qHTS assay to identify small molecule that activate the aryl hydrocarbon receptor (AhR) signaling pathway - cell viability counter screen (AID 743086).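 Note: HepG2 liver cells carrying the AhR DRE luciferase reporter; nearly all actives have a fitted effect of over 45% in size.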 The procedure, abridged:
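Cytotoxicity counter screen: CellTiter-Fluor signal (30 min, 37 C) in 4000 HepG2 cells/well carrying the DRE-luciferase reporter, following 24 h compound exposure at 37 C.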

Assay [7] is described as follows: qHTS assay to identify small molecule antagonists of the peroxisome proliferator-activated receptor gamma (PPARg) signaling pathway - cell viability counter screen (AID 743194). Note: nearly all actives have a fitted effect of over 55% in size. The note with it: Potency: co-treated with 50 nM rosiglitazone unless noted. The gist of the method:
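Viability was measured as CellTiter-Glo luminescence in GeneBLAzer PPARg UAS-bla HEK293H cells. These cells had been exposed 17 h at 37 C to compounds together with rosiglitazone at 50 nM final, with the beta-lactamase readout taken in the same wells.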

Assay [8] is described as follows: qHTS assay for small molecule agonists of the antioxidant response element (ARE) signaling pathway - cell viability counter screen (AID 743203; calls by dose curve; note: nearly all actives have a fitted effect of over 55% in size). The procedure, abridged:
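ARE-bla HepG2 cells were plated, rested 5 h at 37C/5% CO2, then exposed to compounds in DMSO for 16 h. Viability was read as CellTiter-Glo luminescence after 30 min at room temperature, in the same wells as the ARE screen.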

A short description of assay [9]: qHTS assay for small molecule activators of the heat shock response signaling pathway (AID 743210; active = well fitted activation curve with a large enough effect in the signal ratio in the repeat runs, with a control signal flat, not every such curve was filed as active; inconclusive = weak or mixed curves; the % refers to the signal ratio;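 note: HeLa cells with beta-lactamase reporter driven by heat shock elements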). The gist of the method: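 In HSE-bla HeLa cells, 5 h compound incubation (37 C) precedes addition of LiveBLAzer B/G substrate; after 2.5 h at room temperature, fluorescence intensity indicates reporter induction.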
Assay [10] can be described thus: qHTS assay to identify small molecule agonists of the peroxisome proliferator-activated receptor delta (PPARd) signaling pathway - cell viability counter screen (AID 743211). Note: nearly all actives have a fitted effect of over 55% in size. The procedure, abridged:
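In the same wells used for beta-lactamase reporter measurement, cytotoxicity is scored by CellTiter-Glo. HEK293H PPARd-bla cells receive compound for 17 h at 37C following a 5 h settling period.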

In assay [11] the target is Aryl hydrocarbon receptor (Homo sapiens) (UniProt P35869). The assay can be described thus: qHTS assay to identify small molecule that activate the aryl hydrocarbon receptor (AhR) signaling pathway (AID 743085).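 Note: HG2L7.5c1 human HepG2 liver cells with stably integrated DRE-driven firefly reporter; nearly all actives have a fitted effect of over 15% in size.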 The gist of the method:
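Stably transfected human liver carcinoma cells (HG2L7.5c1; 20 DRE-firefly luciferase) were incubated 5 h, dosed, and kept 24 h at 37C. Agonism was scored from increased luciferase luminescence.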

The nature of assay [12]: qHTS assay for small molecule agonists of the antioxidant response element (ARE) signaling pathway (AID 743202; active = well fitted activation curve with a large enough effect in the signal ratio in the repeat runs, not every such curve was filed as active; inconclusive = weak or mixed curves, or effect the other way; inactive = no such curve, though single readings can be large or run the other way; the % refers to the signal ratio; note: potency is the fitted concentration of half-maximal effect). The gist of the method:
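An ARE-responsive beta-lactamase gene stably integrated in HepG2 cells serves as reporter. After 5 h plating and 16 h compound incubation at 37 C, fluorescence of the B/G FRET substrate was measured.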

A short description of assay [13]: qHTS assay for small molecule activators of the heat shock response signaling pathway - cell viability counter screen (AID 743209). Note: nearly all actives have a fitted effect of over 50% in size. The procedure, abridged:
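HSE-bla HeLa cells plated overnight, then exposed to Tox21 compounds (23 nL in DMSO) for 5 h at 37 C. After the bla reporter read, CellTiter-Glo was added in the same wells and luminescence read after 30 min at room temperature.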

Assay [14] has as its target Estrogen receptor (Homo sapiens) (UniProt P03372). The assay can be described thus: qHTS assay to identify small molecule antagonists of the estrogen receptor alpha (ER-alpha) signaling pathway (AID 743069; active = well fitted curve in the direction sought with a large enough effect in the signal ratio in the repeat runs, not every such curve was filed as active; inconclusive = weak or mixed curves, or effect the other way; inactive = no such curve, though single readings can be large or run the other way; the % refers to the signal ratio). The procedure, abridged:
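Compound effects are measured against 17beta-estradiol stimulation in HEK293 cells with a UAS-controlled beta-lactamase reporter for ER-alpha. Exposure lasts 18 hr at 37C; LiveBLAzer B/G FRET substrate follows for 2 hr at room temperature.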

Assay [15] shares this target. The assay can be described thus: qHTS assay to identify small molecule agonists of the estrogen receptor alpha (ER-alpha) signaling pathway (AID 743075; calls by dose curve; note: potency is the fitted concentration of half-maximal effect).
The target is the same in assay [16]. The assay can be described thus: qHTS assay to identify small molecule agonists of the estrogen receptor alpha (ER-alpha) signaling pathway using the BG1 cell line (AID 743079). Note: nearly all actives have a fitted effect of over 20% in size. Note: potency is the fitted concentration of half-maximal effect. The following applies: BG1Luc4E2 cells, ERE-luciferase agonist, 22 h; activation: at 70.3 µM (top of the series) unless noted.
The nature of assay [17]: qHTS assay to identify small molecule antagonists of the estrogen receptor alpha (ER-alpha) signaling pathway using the BG1 cell line (AID 743080; calls by dose curve;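 note: BG1 cells stimulated with 17beta-estradiol alongside compound; nearly all actives have a fitted effect of over 25% in size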; note: potency is the fitted concentration of half-maximal effect). The procedure, abridged:
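Luminescence from a 4×ERE-luciferase reporter in BG1-Luc-4E2 cells served as read-out. Cells, pre-cultured 5 days in stripped-serum phenol-red-free medium, were exposed to compound with 17beta-estradiol co-stimulation for 21.5 h at 37 C.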

Assay [18] deals with Peroxisome proliferator-activated receptor gamma (Homo sapiens) (UniProt P37231). The assay can be described thus: qHTS assay to identify small molecule agonists of the peroxisome proliferator-activated receptor gamma (PPARg) signaling pathway (AID 743094; active = well fitted activation curve with a large enough effect in the signal ratio in the repeat runs, not every such curve was filed as active; inconclusive = weak or mixed curves, or effect the other way; inactive = no such curve, though single readings can be large or run the other way; the % refers to the signal ratio). The procedure, abridged: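 GeneBLAzer PPARg UAS-bla HEK293H cells were plated, rested 5 h, then exposed to compounds for 17 h at 37C. Beta-lactamase activity was read by LiveBLAzer B/G FRET substrate fluorescence after 1 h at room temperature.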
Peroxisome proliferator-activated receptor gamma (Homo sapiens), sequence (P37231 whole entry, looked up): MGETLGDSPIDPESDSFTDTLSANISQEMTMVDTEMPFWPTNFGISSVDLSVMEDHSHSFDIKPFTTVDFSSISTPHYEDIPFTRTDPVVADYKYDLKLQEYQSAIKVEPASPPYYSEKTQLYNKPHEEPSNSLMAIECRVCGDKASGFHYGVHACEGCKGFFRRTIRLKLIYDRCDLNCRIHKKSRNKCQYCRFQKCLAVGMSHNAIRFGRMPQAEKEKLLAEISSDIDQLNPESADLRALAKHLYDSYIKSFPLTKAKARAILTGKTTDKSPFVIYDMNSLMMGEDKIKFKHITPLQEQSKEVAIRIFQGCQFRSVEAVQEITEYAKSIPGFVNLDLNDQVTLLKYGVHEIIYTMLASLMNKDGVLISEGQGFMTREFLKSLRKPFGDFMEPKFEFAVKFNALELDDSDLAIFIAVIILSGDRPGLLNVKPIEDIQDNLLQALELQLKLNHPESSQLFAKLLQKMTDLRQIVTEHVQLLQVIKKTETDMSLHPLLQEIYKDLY

The target is the same in assay [19]. Kind of assay: qHTS assay to identify small molecule antagonists of the peroxisome proliferator-activated receptor gamma (PPARg) signaling pathway (AID 743191; calls by dose curve; note: nearly all actives have a fitted effect of over 30% in size). The procedure, abridged: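 Beta-lactamase reporter under UAS control in HEK293H PPARg-bla cells; compound treatment 17 h at 37C. Read-out: fluorescence intensity after 1 h room-temperature incubation with LiveBLAzer B/G FRET substrate.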

Aryl hydrocarbon receptor (Homo sapiens), sequence (P35869 whole entry, looked up): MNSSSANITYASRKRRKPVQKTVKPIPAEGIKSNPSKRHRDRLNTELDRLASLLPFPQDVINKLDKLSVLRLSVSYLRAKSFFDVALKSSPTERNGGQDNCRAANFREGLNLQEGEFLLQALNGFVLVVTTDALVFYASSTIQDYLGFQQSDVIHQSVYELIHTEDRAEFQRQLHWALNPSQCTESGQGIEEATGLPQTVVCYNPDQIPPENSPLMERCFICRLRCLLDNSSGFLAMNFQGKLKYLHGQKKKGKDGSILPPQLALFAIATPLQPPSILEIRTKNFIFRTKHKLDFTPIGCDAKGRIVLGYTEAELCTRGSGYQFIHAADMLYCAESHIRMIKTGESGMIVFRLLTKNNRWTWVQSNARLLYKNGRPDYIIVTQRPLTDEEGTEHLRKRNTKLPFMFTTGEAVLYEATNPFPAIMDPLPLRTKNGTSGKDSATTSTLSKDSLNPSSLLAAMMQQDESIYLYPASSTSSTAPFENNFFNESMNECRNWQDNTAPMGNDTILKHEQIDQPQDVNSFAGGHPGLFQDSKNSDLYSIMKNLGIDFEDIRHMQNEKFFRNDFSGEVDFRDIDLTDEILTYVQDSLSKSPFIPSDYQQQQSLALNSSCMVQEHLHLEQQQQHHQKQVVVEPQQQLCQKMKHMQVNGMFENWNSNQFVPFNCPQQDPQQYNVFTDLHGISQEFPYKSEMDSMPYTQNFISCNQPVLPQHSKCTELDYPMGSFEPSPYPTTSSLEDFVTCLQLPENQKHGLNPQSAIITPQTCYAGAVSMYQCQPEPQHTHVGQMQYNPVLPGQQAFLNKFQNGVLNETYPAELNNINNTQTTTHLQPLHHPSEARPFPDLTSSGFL
Aromatase (Homo sapiens), sequence (P11511 whole entry, looked up): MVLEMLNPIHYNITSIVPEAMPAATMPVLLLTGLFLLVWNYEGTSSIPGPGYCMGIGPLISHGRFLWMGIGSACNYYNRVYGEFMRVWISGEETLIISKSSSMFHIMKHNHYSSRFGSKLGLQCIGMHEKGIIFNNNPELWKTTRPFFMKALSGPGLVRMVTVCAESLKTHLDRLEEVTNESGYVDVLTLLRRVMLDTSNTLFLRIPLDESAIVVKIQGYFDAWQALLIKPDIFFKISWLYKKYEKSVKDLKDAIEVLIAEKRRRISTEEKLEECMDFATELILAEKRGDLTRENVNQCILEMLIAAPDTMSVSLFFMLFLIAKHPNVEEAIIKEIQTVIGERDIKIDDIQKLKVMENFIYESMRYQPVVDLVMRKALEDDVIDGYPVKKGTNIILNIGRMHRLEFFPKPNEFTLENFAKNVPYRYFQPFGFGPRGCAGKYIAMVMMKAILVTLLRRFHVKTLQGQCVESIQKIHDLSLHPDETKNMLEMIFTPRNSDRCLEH
Estrogen receptor (Homo sapiens), sequence (P03372 whole entry, looked up): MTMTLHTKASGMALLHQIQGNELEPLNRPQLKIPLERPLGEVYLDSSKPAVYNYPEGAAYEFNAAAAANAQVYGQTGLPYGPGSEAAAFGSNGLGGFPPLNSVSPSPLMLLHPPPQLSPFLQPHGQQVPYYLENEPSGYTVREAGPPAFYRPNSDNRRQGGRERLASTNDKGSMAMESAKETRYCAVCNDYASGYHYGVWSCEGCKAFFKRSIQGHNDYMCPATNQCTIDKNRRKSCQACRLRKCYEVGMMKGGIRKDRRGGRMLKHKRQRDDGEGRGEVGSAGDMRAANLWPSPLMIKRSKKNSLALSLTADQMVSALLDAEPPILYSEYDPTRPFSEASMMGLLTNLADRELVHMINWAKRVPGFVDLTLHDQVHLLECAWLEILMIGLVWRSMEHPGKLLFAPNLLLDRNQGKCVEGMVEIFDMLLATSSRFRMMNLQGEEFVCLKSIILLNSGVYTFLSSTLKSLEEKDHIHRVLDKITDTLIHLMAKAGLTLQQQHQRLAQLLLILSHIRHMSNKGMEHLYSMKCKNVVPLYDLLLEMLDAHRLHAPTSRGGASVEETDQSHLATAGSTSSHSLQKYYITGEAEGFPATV

With `OCCOCCOCCOCCOCCO`, the Potency result (in assay [1]; in [2]; in assay [3]; in assay [4]; with Aromatase (Homo sapiens); in assay [5]) was “inactive” in each case. For the same molecule, the Potency entry in [6], in assay [7], in [8], in [9] and in [10] was “inactive” each time.

As to `CCn1cc(C(=O)O)c(=O)c2cc3c(cc21)OCO3`, the Potency entry (in assay [1]; in [2]; in assay [3]; in assay [4]; with Aromatase (Homo sapiens); in assay [5]) was “inactive” in each case. Moreover, the Potency result in assay [11], in [6], in [7], in assay [12], in assay [8] and in assay [13] was “inactive” in each case. Further, the Potency entry in assay [9] and in assay [10] was “inactive” in each case.

`CCCN(CCC)C(=O)SCC`: the Potency entry in assay [1], in assay [14], in assay [3], in assay [15], in [16] and in assay [17] was “inactive” in each case. For the same molecule, the Potency result (in assay [4]; with Aromatase (Homo sapiens); in assay [5]; in [11]; in assay [6]; in [18]) was “inactive” each time. Moreover, the Potency result in assay [19], in assay [7], in assay [12], in [8], in assay [9] and in assay [10] was “inactive” in each case.

With `O=C(NCC1CCCCN1)c1cc(OCC(F)(F)F)ccc1OCC(F)(F)F` (stereo not drawn), the Potency in [1] was 53.5 µM (active). In addition, the Potency entry in assay [2], in assay [3], in assay [4], in [6], in assay [7] and in assay [12] was “inactive” in each case. Moreover, the Potency entry in [8], in assay [13] and in assay [10] was “inactive” each time.

Turning to `O=C(O)C1=NN(c2ccc(S(=O)(=O)O)cc2)C(=O)C1`, the Potency result in [14], in [3], in assay [15], in [16], in assay [17] and in [4] was “inactive” each time. Further, the Potency entry (with Aromatase (Homo sapiens); in assay [5]; in [11]; in assay [6]; in assay [18]; in [19]) was “inactive” each time. The Potency entry in [7], in assay [8], in [13], in [9] and in assay [10] was “inactive” throughout.

`COC(=O)/C=C\C(=O)OC`: the Potency result in assay [1], in [2], in [3], in assay [4], in assay [6] and in [7] was “inactive” each time. For the same molecule, the Potency result in assay [8] and in assay [9] was “inactive” each time.

In the case of `CC1(C)[C@@H](O[C@H]2O[C@H](C(=O)O)[C@@H](O)[C@H](O)[C@H]2O[C@@H]2O[C@H](C(=O)O)[C@@H](O)[C@H](O)[C@H]2O)CC[C@]2(C)[C@H]3C(=O)C=C4[C@@H]5C[C@@](C)(C(=O)O)CC[C@]5(C)CC[C@@]4(C)[C@]3(C)CC[C@@H]12`, the Potency entry (in assay [2]; in assay [3]; in assay [4]; in the assay with Aromatase (Homo sapiens); in [5]; in [11]) was “inactive” throughout. Further, the Potency entry in [6], in assay [7], in [12], in [8] and in assay [13] was “inactive” in each case.

`CC(=O)OC[C@H]1O[C@@](COC(C)=O)(O[C@H]2O[C@H](COC(C)=O)[C@@H](OC(C)=O)[C@H](OC(C)=O)[C@H]2OC(C)=O)[C@@H](OC(C)=O)[C@@H]1OC(C)=O`: the Potency result (in [1]; in [2]; in [3]; in assay [4]; with Aromatase (Homo sapiens); in assay [5]) was “inactive” each time. Moreover, the Potency result in [11], in [6], in [7], in [12], in [8] and in assay [9] was “inactive” throughout.

With `NC1CCCCC1N` (stereo not drawn), the Potency result (in assay [3]; in assay [4]; with Aromatase (Homo sapiens); in assay [5]; in assay [11]; in [6]) was “inactive” each time. In addition, the Potency result in [7], in assay [8], in assay [13], in [9] and in assay [10] was “inactive” each time.

Regarding `Oc1ccc(Cc2ccccc2O)cc1`, the Potency result (in assay [2]; in assay [3]; in [17]; in assay [4]; in the assay with Aromatase (Homo sapiens); in [5]) was “inactive” in each case. For the same molecule, the Potency result in assay [11], in assay [6], in [18], in [19], in [8] and in assay [13] was “inactive” each time. Also, in assay [9], the Potency result is “inactive”. Further, the Potency was 11.1 µM [inconclusive] (active) and 24.5 µM [inconclusive] (active) in assay [15]; 9.81 µM (active) and 6.11 µM (active) in assay [16]; 30.6 µM (active) in assay [12].

For `COc1ccc2cc3[n+](cc2c1OC)CCc1cc2c(cc1-3)OCO2`, the Potency in [1] was 61.6 µM (active); in [17], 26.6 µM (active); in assay [5], “inactive and 48.9 µM (active)”. For the same molecule, the Potency result (in assay [2]; in [15]; with Aromatase (Homo sapiens); in [6]; in assay [18]; in [7]) was “inactive” in each case. Moreover, the Potency result in assay [8], in [13] and in assay [9] was “inactive” throughout.

Take `CC(C)(C)NC[C@H](O)COc1nsnc1N1CCOCC1`: the Potency result in [1], in [2], in assay [3], in assay [4], in assay [5] and in assay [11] was “inactive” throughout. In addition, the Potency entry in assay [6], in assay [7], in assay [8], in [13], in assay [9] and in [10] was “inactive” in each case.

For the molecule `CN1Cc2c(N)cccc2C(c2ccccc2)C1` (stereo not drawn), the Potency result in assay [1], in assay [2], in assay [3], in [4], in assay [11] and in [6] was “inactive” throughout. Further, the Potency result in assay [7], in assay [12], in assay [8], in [9] and in assay [10] was “inactive” in each case.
